Measurements from paper PMC5540273 (PLoS ONE, 2017).
“And” between values parts separate entries of the source, which are not always exact repeats. Identical values can stand only once.

system: T1, MEK1; details: concentration: 1 μM, replicates: in singlicate; 1 µM; n = 1
T1 construct: gene MAP2K1
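Also: KINOMEscan kinase panel screen.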

Row | Compound | %Inh
1 | CC(C)(CN)c1nc(-c2ccc(Cl)c(O)c2)c(-c2ccncc2)[nH]1.O=C(O)C(F)(F)F [SB-477794] | 14% and 2%
2 | NCCNS(=O)(=O)c1ccc(-c2ccnc3[nH]ccc23)cc1 [GSK977617] | 24% and 17%
3 | Cl.Cl.Cl.Fc1ccc(-c2ncn(C3CCNCC3)c2-c2ccnc(Nc3ccccc3)n2)cc1 [SB-238039] | 36% and 3%

same assay, conditions: concentration: 1 μM, replicates: in singlicate; n = 1

Row | Compound | %Inh [%]
4 | COc1ccc(Nc2nccc(N3CCC(NC(=O)Nc4cccc(C(C)=O)c4)C3)n2)cc1 (stereo not drawn) [GSK1379731] | 0
5 | Fc1ccc(-c2nn3c(OCC(F)(F)F)cccc3c2-c2ccncc2)cc1 [GW514784] | 0
6 | Cc1cn2c(=O)cc(N3CCOCC3)nc2n1Cc1cccc(Cl)c1Cl [GSK2334006] | 11
7 | Fc1ccc(-c2ncn(CCCN3CCOCC3)c2-c2cccnc2)cc1 [SB-211743] | 27
8 | C[C@@H](Oc1cc(-n2cnc3ccc(NC(=O)NC(C)(C)C)cc32)sc1C(N)=O)c1ccccc1Cl [GSK346294] | 0
9 | Cc1ccc(C(=O)NCC(N)=O)cc1-n1c(C)cc(OCc2ccc(F)cc2F)c(Br)c1=O | 0
10 | c1ccc(-c2n[nH]cc2-c2ccnc3ccccc23)nc1 [GW271431] | 0
11 | O=C1Cc2cc(Nc3nc(NCc4cccc(S(=O)(=O)C(F)(F)F)c4)ncc3C(F)(F)F)ccc2N1 | 0
12 | NCC(NC(=O)c1cc(-c2cn[nH]c2)c(-c2ccnc3[nH]ccc23)s1)c1ccccc1.O=C(O)C(F)(F)F.O=C(O)C(F)(F)F (stereo not drawn) [GSK1325775] | 0
